The text below walks through data of PubChem BioAssay AID488969 (Vanderbilt High Throughput Screening Facility, 2010).

The full ranking holds about 110,000 compounds; the median of “z-score” is about -0.1, and the highest 2% start at about 2. Only a selection was taken, and the highest values are over-represented in it overall. The source made the active and inactive calls.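 Rule for the calls: active = z-score in the third read window above 3 or below -3; inactive = the rest.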

In this assay the target is Metabotropic glutamate receptor 8 (Rattus norvegicus) (UniProt P70579). The assay can be described thus: mGluR8 Gi/Go-coupled signaling modulation – cell-based, rat, thallium flux, HTS, primary screen (AID 488969). As to conditions: HEK293 rat mGluR8, GIRK (G protein-gated inwardly rectifying potassium channel) thallium flux, FluoZin2; at 10 µM; stronger effect = higher value; submaximal glutamate (EC20) added with thallium.
Sequence of Metabotropic glutamate receptor 8 (Rattus norvegicus) (P70579 whole entry, looked up): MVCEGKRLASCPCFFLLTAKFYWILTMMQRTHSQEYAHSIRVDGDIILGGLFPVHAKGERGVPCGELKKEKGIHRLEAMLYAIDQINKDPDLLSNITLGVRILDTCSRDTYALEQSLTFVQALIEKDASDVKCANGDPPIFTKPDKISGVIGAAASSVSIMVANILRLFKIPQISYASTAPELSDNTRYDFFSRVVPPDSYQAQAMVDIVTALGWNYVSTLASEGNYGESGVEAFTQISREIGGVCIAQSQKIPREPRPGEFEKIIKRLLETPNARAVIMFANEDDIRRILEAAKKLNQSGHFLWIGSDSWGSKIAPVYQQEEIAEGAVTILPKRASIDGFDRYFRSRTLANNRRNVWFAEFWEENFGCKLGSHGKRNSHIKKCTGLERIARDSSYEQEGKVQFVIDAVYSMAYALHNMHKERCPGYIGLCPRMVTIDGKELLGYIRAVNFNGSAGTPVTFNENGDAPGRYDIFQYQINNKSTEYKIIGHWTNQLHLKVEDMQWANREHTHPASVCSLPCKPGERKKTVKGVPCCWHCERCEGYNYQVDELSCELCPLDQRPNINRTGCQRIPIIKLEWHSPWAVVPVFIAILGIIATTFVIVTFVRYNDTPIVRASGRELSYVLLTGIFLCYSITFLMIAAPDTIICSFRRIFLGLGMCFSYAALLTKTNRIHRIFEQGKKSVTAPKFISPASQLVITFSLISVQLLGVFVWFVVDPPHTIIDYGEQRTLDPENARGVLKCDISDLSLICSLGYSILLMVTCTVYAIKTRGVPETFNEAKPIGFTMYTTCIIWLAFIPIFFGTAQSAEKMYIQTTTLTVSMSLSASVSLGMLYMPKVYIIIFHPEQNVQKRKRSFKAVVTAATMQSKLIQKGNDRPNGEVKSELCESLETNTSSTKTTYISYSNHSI
Regarding `CNc1ccccc1-n1ccc(-c2ccccc2)n1`, the z-score was 1.11.

`O=C(N/N=C\c1ccc([N+](=O)[O-])s1)c1cncc(Br)c1` registered a z-score of -0.156.

Turning to `CCOC(=O)C1CCCN(C(=O)c2sc3nc(C)nc(N(CC)CC)c3c2C)C1` (stereo not given), the z-score is -0.328.

Molecule `COc1ccccc1C(=O)Nn1cnc2ccccc2c1=O` gave a z-score of 0.366.

For `Clc1ccc(-c2cc(-c3nnc4n3CCCCC4)c3ccccc3n2)cc1`, the z-score is 2.08.

`CC(=O)N1CCN(CC(O)COc2ccc(OCc3ccccc3)cc2)CC1` (stereo not given): the z-score is 0.0259.

Regarding `Cc1cccc(-n2c(-c3csc(C(C)C)c3)n[nH]c2=S)c1`, the z-score amounted to 2.87.

`CCNC(=S)NNC(=O)c1cccs1`: the z-score is -0.146.

On to `Cn1c(O)c(N=NC(=O)CNC(=O)c2ccco2)c2ccccc21`, for which the z-score came out at -0.2.

Molecule `Cc1cccc(Oc2cc(NC(=O)c3ccccc3)cc([N+](=O)[O-])c2)c1` registered a z-score of -0.382.

Molecule `CC(=O)Nc1nonc1-c1nc2ccccc2n1N(C(C)=O)C(C)=O` registered a z-score of -2.35.

`CCS(=O)(=O)c1nc2ccccc2n1CC(=O)N1CCOCC1` registered a z-score of 0.0592.

Take `COC(=O)c1sccc1NC(=O)CSc1ccccc1NS(=O)(=O)c1ccccc1Cl`: the z-score was 3.17 (active).

With `CC(C)c1nnc(NC(=O)CCC(=O)NCc2ccc3c(c2)OCO3)s1`, the z-score was 0.746.

Turning to `CC(C)COP(=O)(OCC(C)C)C(Nc1ccccc1)c1ccc2c(c1)OCO2` (stereo not given), the z-score was determined as -0.389.

In turn, `Cn1c(-c2ccccc2)cccc1=O` displayed a z-score of 0.333.

`O=C(c1cc(-c2ccccc2Cl)on1)N1CCN(C(=O)c2ccco2)CC1` gave a z-score of 0.424.

Regarding `CCOc1ccc(/C=C(\C#N)C(=O)Nc2cccnc2)cc1`, the z-score is -0.416.

In turn, `CCOC(=O)c1cnc2ccc(C)cc2c1Sc1ccc(F)cc1` registered a z-score of -0.262.

For `CC(=O)c1cccc(NC(=S)NC(=O)c2cccc(C)c2)c1`, the z-score was 7.49 (active).

In the case of `O=S(=O)(Cc1ccccc1)N1CCCC(c2nc(-c3ccc(F)cc3)no2)C1` (stereo not given), the z-score is -0.449.

In turn, `O=C(NNC(=S)Nc1cccc(C(F)(F)F)c1)c1cccc(Cl)c1` showed a z-score of 2.97.

Regarding `O=C(Cn1c(=O)oc2ccccc21)NCc1ccco1`, the z-score was 0.455.

The molecule `CC(C)NC(=S)NC(=O)c1ccc(-c2ccccc2)cc1` gave a z-score of 0.201.

The molecule `Cc1cccc(N2CCN(C(=O)Cn3cnc4c3c(=O)n(C)c(=O)n4C)CC2)c1C` yielded a z-score of -0.973.

`CCC(CC)C1C(C#N)=C(N)Oc2n[nH]c(-c3ccccc3)c21` (stereo not given) showed a z-score of -0.557.

`COc1cc(OC)cc(C(=O)NC(=S)NCCc2ccccc2)c1` had a z-score of 2.08.

Turning to `CCc1ccc2nc(NC(=O)c3cc(C)on3)sc2c1`, the z-score is 10.1 (active).

The molecule `COC(=O)c1sc(N)nc1C(C)(C)C` gave a z-score of -0.167.

In turn, `CCCn1c(SCc2nc(-c3cccs3)no2)nnc1-c1ccncc1` registered a z-score of 0.141.
